Inconclusive results are not listed. The source made the active and inactive calls. Unless noted, calls follow the shape of the dose curve; as a rule, active = well fitted curve in the direction sought with a large enough effect; inconclusive = small, poorly fitted or top-dose-only effect, or another doubt; inactive = no such curve, though single readings can be large; an effect the other way counts as inactive or inconclusive.
Columns and labels:
[1] = NFAT Signaling Pathway (AID 444; active = well fitted curve in either direction with a large enough effect, not every such curve was filed as active;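 also: carbachol stimulus at about its EC50 of 1 µM final; % is scaled to controls: 0 for no effect and ±100 for the full control effect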); settings: Jurkat NFAT-bla M1, carbachol, beta-lactamase ratio, 5 h; at 17.2 µM (top of the series) unless noted
How it was run: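 Jurkat cells carrying an NFAT-driven β-lactamase reporter and co-transfected muscarinic M1 receptor were treated with compound plus carbachol (1 uM final, an EC50 level) for 5 h at 37 °C. CCF4 loading followed for 1 h at RT; 460/530 nm ratio gave %activity.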

[2] = target: Glucocorticoid receptor (Homo sapiens) (UniProt P04150); experiment: GR-GFP Redistribution (AID 450;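 active = compounds whose dose series gives a full or clear partial fitted curve of increased nuclear translocation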; also: potency is read from the fitted curve at half-maximal effect)
[3] = Stat Signaling Pathway (AID 446; active = well fitted curve in either direction with a large enough effect, not every such curve was filed as active;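 also: ME-180 cervical cancer cells given 40 pM IL-6 alongside compound; SIE-controlled beta-lactamase reporter measured as 460/530 nm FRET emission ratio; % is scaled to controls: 0 for no effect and ±100 for the full control effect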); settings: ME-180 SIE beta-lactamase reporter, IL-6 stimulated, 5 h; at 17.2 µM (top of the series) unless noted
How it was run: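 ME-180 cells carrying a SIE-driven beta-lactamase reporter are stimulated with 40 pM IL-6 for 5 h at 37C in the presence of compound. The 460/530 nm FRET substrate ratio is read after 2.5 h at RT. Data are normalised to 300 pM IL-6 and to 125 nM JAK inhibitor controls.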

[4] = target: Mitogen-activated protein kinase 10 (Mus musculus) (UniProt Q61831); experiment: JNK3 AlphaScreen Assay (AID 530; active = well fitted curve in either direction with a large enough effect, not every such curve was filed as active;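 also: kinase came from lysate of stimulated human HepG2 cells; signal reports phosphorylation of biotinylated GST-cJun 1-79 at Ser73 with 10 µM ATP; % is scaled to controls: 0 for no effect and ±100 for the full control effect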)
How it was run: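 JNK3 came from HepG2 lysates pre-activated with IL-1beta and TNF-alpha and phosphorylated biotinylated GST-cJun (1-79) at 10 uM ATP, pH 7.6, room temperature. Compounds were titrated. AlphaScreen signal used anti-phospho-cJun (Ser73) antibody.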

[5] = target: 3',5'-cyclic-AMP phosphodiesterase 4B (Homo sapiens) (UniProt Q07343); experiment: qHTS Assay for Inhibitors of PDE-IV (AID 607; active = well fitted activation curve with a large enough effect in the main read-out, with a control signal flat, not every such curve was filed as active; also: % of control where 0% means no effect)
How it was run: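 HEK293 ACTOne cells with CNG channel (1000/well), endogenous PDE4; membrane potential dye, compounds up to 22.9 uM final. Fluorescence Ex 535/Em 590; RO 20-1724 (100 uM final) as reference.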

[6] = target: ATP-dependent 6-phosphofructokinase (Trypanosoma brucei brucei) (UniProt O15648); experiment: qHTS Assay to Find Inhibitors of T. brucei phosphofructokinase: hit validation (AID 492961);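 also: luminescence reports ADP formed as PFK phosphorylates fructose-6-phosphate with ATP; % is scaled to controls: 0 for no effect and ±100 for the full control effect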
How it was run: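 Percent activity derived from corrected luminescence, normalized between 0x and 1x enzyme controls, then fitted to concentration-response curves. Conditions: 1.25 nM PFK, 0.1 mM ATP, 0.5 mM F6P, 45 min RT.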

[7] = S16 Schwann cell viability assay (CellTiter-Glo assay) (AID 624031);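 also: cellular ATP luminescence as a viability measure; plate controls were DMSO-treated cells for no effect and cell-free wells for full effect; nearly all actives have a fitted effect of over 70% in size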
How it was run: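 CellTiter-Glo ATP luminescence counter-screen in untransfected S16 rat Schwann cells, 24h compound exposure at 37 degree Celsius after overnight seeding (500-750 cells/well); response scaled between cell-free wells and DMSO (0% activity), curves classed by r2 and magnitude.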

[8] = S16 Schwann cell PMP22 intronic element firefly luciferase assay (AID 624032);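 also: plate controls were DMSO for no effect and PTC124 positive control mean for full effect; nearly all actives have a fitted effect of over 30% in size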
How it was run: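 Rat S16 Schwann cells stably carrying a PMP22 intronic element-driven Fluc reporter were seeded overnight, then exposed to compounds for 24 h at 37 °C. Luminescence was normalized to PTC124 (positive control) and DMSO (0% activity).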

[9] = S16 Schwann cell PMP22 intronic element beta-lactamase assay (AID 624044; calls by dose curve; also: potency is read from the fitted curve at half-maximal effect; nearly all actives have a fitted effect of over 15% in size); settings: S16 rat Schwann cells, PMP22 element beta-lactamase FRET, 24 h; ratio activity, negative = inhibition: at 38.3 µM (top of the series)
How it was run: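 Rat S16 Schwann cells with beta-Lac driven by a PMP22 intronic element, compound-treated 24 h at 37 °C. LiveBLAzer FRET B/G read: 460 nm normalized to potassium clavulanate vs DMSO; 535 nm FRET as viability; concentration-effect curves classified.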

[10] = test system: 7G8; experiment: qHTS profiling for inhibitors of Plasmodium falciparum proliferation (AID 504749); also: nearly all actives have a fitted effect of over 60% in size; also: potency is read from the fitted curve at half-maximal effect;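 as to activity, negative = inhibition: 0% = DMSO vehicle and full inhibition = artemisinin control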; settings: P. falciparum in erythrocytes, SYBR Green DNA, 72 h; series mostly up to 28.7 µM
How it was run: (§1)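 P. falciparum-infected erythrocytes (0.3% parasitemia, 2.5% hematocrit final) were exposed to compounds for 72 h at 37 C in 5% CO2, then lysed with SYBR Green buffer overnight at room temperature; parasite DNA fluorescence was normalized to artemisinin and DMSO controls.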

[11] = test system: CP192; experiment: as above; settings: P. falciparum in erythrocytes, SYBR Green DNA, 72 h; series mostly up to 28.7 µM
How it was run: as §1

[12] = test system: CP201; experiment: as above; settings: P. falciparum in erythrocytes, SYBR Green DNA, 72 h; series mostly up to 28.7 µM
How it was run: as §1

[13] = test system: CP203; experiment: as above; settings: P. falciparum in erythrocytes, SYBR Green DNA, 72 h; series mostly up to 28.7 µM
How it was run: as §1

[14] = test system: CP262; experiment: as above; settings: P. falciparum in erythrocytes, SYBR Green DNA, 72 h; series mostly up to 28.7 µM
How it was run: as §1

[15] = test system: CP266; experiment: as above; settings: P. falciparum in erythrocytes, SYBR Green DNA, 72 h; series mostly up to 28.7 µM
How it was run: as §1

[16] = test system: CP315; experiment: as above; settings: P. falciparum in erythrocytes, SYBR Green DNA, 72 h; series mostly up to 28.7 µM
How it was run: as §1

[17] = test system: DIV14; experiment: as above; settings: P. falciparum in erythrocytes, SYBR Green DNA, 72 h; series mostly up to 28.7 µM
How it was run: as §1

[18] = test system: FAB9; experiment: as above; settings: P. falciparum in erythrocytes, SYBR Green DNA, 72 h; series mostly up to 28.7 µM
How it was run: as §1

[19] = test system: HB3; experiment: as above; settings: P. falciparum in erythrocytes, SYBR Green DNA, 72 h; series mostly up to 28.7 µM
How it was run: as §1

[20] = test system: PC15; experiment: as above; settings: P. falciparum in erythrocytes, SYBR Green DNA, 72 h; series mostly up to 28.7 µM
How it was run: as §1

[21] = test system: PC26; experiment: as above; settings: P. falciparum in erythrocytes, SYBR Green DNA, 72 h; series mostly up to 28.7 µM
How it was run: as §1

[22] = test system: PC49; experiment: as above; settings: P. falciparum in erythrocytes, SYBR Green DNA, 72 h; series mostly up to 28.7 µM
How it was run: as §1

[23] = test system: W2; experiment: as above; settings: P. falciparum in erythrocytes, SYBR Green DNA, 72 h; series mostly up to 28.7 µM
How it was run: as §1

Chain of Glucocorticoid receptor (Homo sapiens) (P04150 whole entry, looked up): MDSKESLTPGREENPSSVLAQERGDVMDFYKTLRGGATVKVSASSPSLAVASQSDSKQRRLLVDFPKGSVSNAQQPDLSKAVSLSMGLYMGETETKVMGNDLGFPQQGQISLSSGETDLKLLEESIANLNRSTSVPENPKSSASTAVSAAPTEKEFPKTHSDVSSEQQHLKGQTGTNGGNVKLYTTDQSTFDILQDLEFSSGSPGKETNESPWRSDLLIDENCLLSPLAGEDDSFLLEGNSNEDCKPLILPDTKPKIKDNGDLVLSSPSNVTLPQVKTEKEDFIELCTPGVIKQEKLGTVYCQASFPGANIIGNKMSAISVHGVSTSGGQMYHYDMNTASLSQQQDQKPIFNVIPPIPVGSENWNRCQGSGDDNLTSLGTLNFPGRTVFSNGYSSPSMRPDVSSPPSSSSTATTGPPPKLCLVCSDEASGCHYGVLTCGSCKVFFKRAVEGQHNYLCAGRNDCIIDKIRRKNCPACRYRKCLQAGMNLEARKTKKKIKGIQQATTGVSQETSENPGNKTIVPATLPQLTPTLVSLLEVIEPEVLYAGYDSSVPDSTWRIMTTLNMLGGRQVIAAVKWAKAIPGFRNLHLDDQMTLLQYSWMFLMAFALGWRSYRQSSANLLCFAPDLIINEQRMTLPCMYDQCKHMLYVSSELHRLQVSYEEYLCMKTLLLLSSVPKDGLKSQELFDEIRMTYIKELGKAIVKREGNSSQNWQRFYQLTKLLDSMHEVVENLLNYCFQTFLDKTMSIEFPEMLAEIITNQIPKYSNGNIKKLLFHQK
Chain of ATP-dependent 6-phosphofructokinase (Trypanosoma brucei brucei) (O15648 whole entry, looked up): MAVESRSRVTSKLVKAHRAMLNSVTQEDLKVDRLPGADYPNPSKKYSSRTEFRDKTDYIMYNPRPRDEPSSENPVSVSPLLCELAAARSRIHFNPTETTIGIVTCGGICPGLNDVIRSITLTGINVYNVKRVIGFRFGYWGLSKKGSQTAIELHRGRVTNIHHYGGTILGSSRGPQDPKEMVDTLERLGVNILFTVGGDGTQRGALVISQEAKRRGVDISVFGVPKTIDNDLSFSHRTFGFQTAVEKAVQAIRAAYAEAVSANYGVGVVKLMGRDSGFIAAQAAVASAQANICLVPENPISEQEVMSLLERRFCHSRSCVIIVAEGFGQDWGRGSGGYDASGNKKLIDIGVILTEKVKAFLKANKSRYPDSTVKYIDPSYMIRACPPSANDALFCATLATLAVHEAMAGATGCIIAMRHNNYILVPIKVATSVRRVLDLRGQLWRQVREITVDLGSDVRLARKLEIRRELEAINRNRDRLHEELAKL
Chain of 3',5'-cyclic-AMP phosphodiesterase 4B (Homo sapiens) (Q07343 whole entry, looked up): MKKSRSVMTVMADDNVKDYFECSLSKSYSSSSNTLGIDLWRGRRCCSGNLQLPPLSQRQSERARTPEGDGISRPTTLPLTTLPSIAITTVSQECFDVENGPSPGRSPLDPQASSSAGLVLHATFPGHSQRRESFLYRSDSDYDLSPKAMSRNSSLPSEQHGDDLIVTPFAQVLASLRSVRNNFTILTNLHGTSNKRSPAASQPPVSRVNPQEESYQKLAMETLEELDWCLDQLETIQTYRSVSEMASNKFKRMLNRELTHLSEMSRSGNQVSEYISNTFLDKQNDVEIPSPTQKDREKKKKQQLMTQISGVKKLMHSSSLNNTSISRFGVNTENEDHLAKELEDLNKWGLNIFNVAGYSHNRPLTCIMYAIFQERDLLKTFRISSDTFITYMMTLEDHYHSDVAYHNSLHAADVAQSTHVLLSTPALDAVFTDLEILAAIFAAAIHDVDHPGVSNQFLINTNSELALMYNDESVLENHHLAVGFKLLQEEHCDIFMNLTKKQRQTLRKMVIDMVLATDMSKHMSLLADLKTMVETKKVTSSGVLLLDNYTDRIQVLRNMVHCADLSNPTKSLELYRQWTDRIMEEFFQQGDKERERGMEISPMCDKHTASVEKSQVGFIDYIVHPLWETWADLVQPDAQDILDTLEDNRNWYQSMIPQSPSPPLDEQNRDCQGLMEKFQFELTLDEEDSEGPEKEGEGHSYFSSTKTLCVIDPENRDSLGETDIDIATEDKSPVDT

Cc1c(NC(=O)c2coc(=O)c(Br)c2)c(=O)n(-c2ccccc2)n1C
inactive: Potency [2] > 20.6 µM
active: activity change, negative = inhibition [1] -128%

CC1(C)Cc2c(C#N)c(OCC(=O)c3ccc(Cl)cc3)nc(-c3ccoc3)c2CO1
inactive: activity change, negative = inhibition [1] -4.81% | Potency [2] > 20.6 µM

COc1cc([C@H]2c3cc4c(cc3[C@@H](O[C@H]3O[C@H]5CO[C@@H](C)O[C@H]5[C@@H](O)[C@@H]3O)[C@@H]3COC(=O)[C@H]23)OCO4)cc(OC)c1O
inactive: activity change, negative = inhibition [1] -0.949% | activity, negative = inhibition [3] -20.6% | Potency [4] | Potency [5] | Potency [6] | Potency [7] | Potency [8] | Potency [11] | Potency [12] | Potency [13] | Potency [14] | Potency [15] | Potency [16] | Potency [17] | Potency [18] | Potency [19] | Potency [20] | Potency [21] | Potency [22]
active: Potency [9] 4.46 µM | Potency [10] 15.8 µM | Potency [23] 13.5 µM

Source: PubChem BioAssay (NCATS)
